Inconclusive results are not listed. Calls of active or inactive are those of the source. How the source made its calls: active means hit-call score of the fitted dose curve at least 0.9, where 1 is the maximum; inconclusive means response in the unintended direction; inactive means score below 0.9.
Assays:
[1] = ATG_XTT_Cytotoxicity: Cytotoxicity Assessment in the Attagene TRANS-FACTORIAL HepG2 Assay (AID 2283584)
Procedure, shortened: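 Transfect HepG2 with GAL4-UAS reporter units, dose compound, incubate 24 h, then measure viable cell number by XTT. Fit concentration response against DMSO baseline.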

[2] = molecular target: Cellular tumor antigen p53 (Homo sapiens) (UniProt P04637); test: TOX21_p53_BLA_p2_ratio: Tox21 HCT-116 p53 Agonism Beta-lactamase Assay, Ratio, Phase 2 (AID 2283592)
Chain of Cellular tumor antigen p53 (Homo sapiens) (P04637 whole entry, looked up): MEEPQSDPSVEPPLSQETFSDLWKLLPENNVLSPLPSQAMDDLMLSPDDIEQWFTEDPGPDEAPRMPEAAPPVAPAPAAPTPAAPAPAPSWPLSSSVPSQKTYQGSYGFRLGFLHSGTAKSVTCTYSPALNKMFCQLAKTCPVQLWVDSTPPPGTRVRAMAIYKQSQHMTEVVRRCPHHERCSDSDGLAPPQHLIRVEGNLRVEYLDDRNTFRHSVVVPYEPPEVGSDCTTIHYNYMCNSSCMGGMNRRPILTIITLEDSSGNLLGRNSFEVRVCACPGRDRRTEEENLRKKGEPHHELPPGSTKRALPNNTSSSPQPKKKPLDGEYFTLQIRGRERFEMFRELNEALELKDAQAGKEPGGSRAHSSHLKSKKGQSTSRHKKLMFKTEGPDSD
Procedure, shortened: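 Cleaved-to-uncleaved substrate ratio (460 vs 530 nm) measured in HCT116 cells with an inducible beta-lactamase reporter linked to p53 activity. Compounds incubated 16 h at 37C before 2 h room-temperature CCF4-AM loading.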

[3] = molecular target: Cellular tumor antigen p53 (Homo sapiens) (UniProt P04637); test: TOX21_p53_BLA_p3_ratio: Tox21 HCT-116 p53 Agonism Beta-lactamase Assay, Ratio, Phase 3 (AID 2283596)
Procedure, shortened: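 Cells were seeded at 4000/well, rested 5 h at 37C, then dosed with DMSO compound solutions (217-fold dilution) for 16 h. CCF4-AM substrate was loaded for 2 h at room temperature, and the 460/530 nm emission ratio was fitted for gain of signal versus DMSO.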

[4] = TOX21_p53_BLA_p4_viability: Viability Assessment in the Tox21 HCT-116 p53 Agonism Beta-lactamase Assay, Phase 4 (AID 2283597);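 further: hits lower the luminescence signal meaning cytotoxicity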
Procedure, shortened: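 Viability is taken as cellular ATP: after 16 h compound exposure of HCT116 cells and a 2 h room-temperature CCF4-AM substrate step, CellTiter-Glo reagent is added and luminescence is measured 30 min later.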

[5] = molecular target: Cellular tumor antigen p53 (Homo sapiens) (UniProt P04637); test: TOX21_p53_BLA_p5_ratio: Tox21 HCT-116 p53 Agonism Beta-lactamase Assay, Ratio, Phase 5 (AID 2283599)
Procedure, shortened: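 HCT-116 cells carrying a p53-inducible beta-lactamase reporter were seeded at 4000 cells/well and dosed after 5 h with compound in DMSO (217-fold dilution). After 16 h at 37C, CCF4-AM substrate was added for 2 h, and the 460/530 nm emission ratio was scored as gain-of-signal versus DMSO.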

[6] = TOX21_p53_BLA_p3_viability: Viability Assessment in the Tox21 HCT-116 p53 Agonism Beta-lactamase Assay, Phase 3 (AID 2283593);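 further: cells exposed to compound for 16 h before reading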
Procedure, shortened: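 HCT-116 cells (4000/well) rested 5 h at 37C, then got DMSO compounds by pin tool (217-fold dilution) for 16 h at 37C, 5% CO2. After the bla read, CellTiter-Glo was added and luminescence read at 30 min, room temperature.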

[7] = TOX21_p53_BLA_p5_viability: Viability Assessment in the Tox21 HCT-116 p53 Agonism Beta-lactamase Assay, Phase 5 (AID 2283600)
Procedure, shortened: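 Viability is taken from cellular ATP content, measured by luciferase luminescence in the same wells after the beta-lactamase ratio read. Cells are seeded at 4000 per well and exposed to DMSO-dissolved compounds, diluted 217-fold, for 16 h.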

[8] = molecular target: Cellular tumor antigen p53 (Homo sapiens) (UniProt P04637); test: TOX21_p53_BLA_p4_ratio: Tox21 HCT-116 p53 Agonism Beta-lactamase Assay, Ratio, Phase 4 (AID 2283601)
Procedure, shortened: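 HCT116 cells carrying an inducible beta-lactamase reporter were plated at 4000 cells/well, rested 5 h, then exposed to compounds in DMSO (217-fold dilution) for 16 h at 37C. CCF4-AM substrate was loaded 2 h at room temperature; 460/530 nm emission ratio scored gain-of-signal versus DMSO.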

[9] = TOX21_p53_BLA_p2_viability: Viability Assessment in the Tox21 HCT-116 p53 Agonism Beta-lactamase Assay, Phase 2 (AID 2283591);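 further: compound exposure lasted 16 h at 37 °C; actives lower the ATP signal meaning cytotoxicity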
Procedure, shortened: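 HCT-116 p53-bla cells (4000/well) rested 5 h at 37C, then received compounds in DMSO (217-fold dilution) for 16 h at 37C, 5% CO2. After the CCF4 read, CellTiter-Glo was added; ATP luminescence was read after 30 min at room temperature.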

Measured: outcome

CC(C)(C)c1n[nH]c(=S)n(N)c1=O
inactive: [1] | [2] | [3] | [4] | [5]

OC[C@H]1O[C@H](O[C@]2(CCl)O[C@H](CCl)[C@@H](O)[C@@H]2O)[C@H](O)[C@@H](O)[C@H]1Cl
not listed: [4] | [9]
inactive: all other assays above

C=CC(C)(O)CCC=C(C)CCC=C(C)C (stereo unspecified)
inactive: [1] | [2] | [3] | [5]

CC(=O)c1c(C)cc(C(C)(C)C)cc1C
not listed: [3] | [9]
inactive: all other assays above

CC[C@]12CCCN3CCc4c(n(c5ccccc45)[C@@](O)(C(=O)OC)C1)[C@@H]32
not listed: [4] | [6] | [9]
inactive: all other assays above

CCCCCCCCCCCCCCCC(=O)OC[C@H](O)[C@H]1OC(=O)C(O)=C1O
not listed: [4] | [5] | [9]
inactive: all other assays above

COC(C(=O)O)c1ccccc1 (stereo unspecified)
inactive: [1] | [2]

CC(C)[C@@H]1CC[C@@H](C)CC1=O
not listed: [4] | [7] | [9]
inactive: all other assays above

O=C1O[C@@H]2[C@@H](O)[C@H](O)O[C@@H]2[C@H]1O
not listed: [6] | [9]
inactive: all other assays above

OC1OC[C@@H](O)[C@H](O)[C@H]1O (stereo partly specified)
not listed: [1] | [4] | [8]
inactive: all other assays above

CCCCCCCCC=O
inactive: [1] | [4] | [7]

Nc1ccc(S(N)(=O)=O)cc1
not listed: [1]
inactive: all other assays above

CCCCCCCCCCCCCC(=O)O
not listed: [1]
inactive: all other assays above

C=C(C)C(=O)NCCCN(C)C
not listed: [4] | [6] | [9]
inactive: all other assays above

Cc1ccc(Nc2ccc(O)c3c2C(=O)c2ccccc2C3=O)cc1
not listed: [1] | [7] | [8]
inactive: all other assays above

O=S(=O)(O)c1cccc2c(S(=O)(=O)O)cccc12
inactive: [1] | [3] | [4] | [8]

O=C1CCCCCCCCCCOCCCCO1
not listed: [3] | [6] | [9]
inactive: all other assays above

CCCCN
inactive: [1] | [6] | [3] | [4] | [5]

C=C(C)C(=O)OCCOC(=O)CC(C)=O
not listed: [4] | [6] | [9]
inactive: all other assays above

CC(=O)Nc1ccc(CC(=O)O)cc1
not listed: [1]
inactive: all other assays above

C=CCOc1nc(OCC=C)nc(OCC=C)n1
inactive: [1] | [7] | [8]

CC1(C)[C@H]2CC[C@]1(C)[C@H](O)C2
not listed: [1] | [4] | [8]
inactive: all other assays above

CC(C)=CCCC(C)CC=O (stereo unspecified)
inactive: [1] | [2] | [3] | [5] | [8]

Cc1ccc(S)cc1
not listed: [1] | [4] | [8]
inactive: all other assays above

NNc1nc(-c2ccc(N)cc2)cs1
not listed: [3] | [6] | [9]
inactive: all other assays above

CCCc1ccccc1O
not listed: [4] | [6] | [9]
inactive: all other assays above

C=COCCOCCOCCOC=C
not listed: [4] | [6] | [9]
inactive: all other assays above

CCCCCCCCCOC(C)=O
not listed: [4] | [6] | [9]
inactive: all other assays above

COc1cc(C=O)ccc1OC(=O)C(C)C
inactive: [1] | [2] | [3] | [5] | [8]

O=C(O)c1cn(C2CC2)c2cc(N3CCNCC3)c(F)cc2c1=O
inactive: [1] | [4] | [7]

CCO[Si](CCCS)(OCC)OCC
inactive: [1] | [6] | [5]

O=C(O)c1cn(-c2ccc(F)cc2)c2cc(N3CCNCC3)c(F)cc2c1=O
inactive: [1] | [2] | [3] | [5] | [8]

CCCCCCOC(=O)CCCCC
inactive: [1] | [2] | [3] | [5] | [8]
